Laboratory results published in PubChem BioAssay AID629 (Emory University Molecular Libraries Screening Center, 2007).
The whole screen tested about 86,000 compounds, of which about 1,400 (1.6%) were called active. What follows is part of a selection rich in actives, with near analogues and random picks from the rest. Unmarked numbers belong to inactive results. Rule as the data show it: active = inhibition above about 50%; inactive = the rest.

target: Estrogen receptor (Homo sapiens) (UniProt P03372); assay: blockers of SRC-1 peptide recruitment to ERα – biochemical, TR-FRET, ERα LBD, estradiol-bound, primary screen (AID 629); details: TR-FRET ER-alpha LBD / SRC-1 peptide, at 25.6 µM, stronger effect = higher value;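 also: 0% = receptor plus peptide control and 100% = peptide only without receptor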
Sequence (P03372 whole entry, looked up, the tested form may be a part): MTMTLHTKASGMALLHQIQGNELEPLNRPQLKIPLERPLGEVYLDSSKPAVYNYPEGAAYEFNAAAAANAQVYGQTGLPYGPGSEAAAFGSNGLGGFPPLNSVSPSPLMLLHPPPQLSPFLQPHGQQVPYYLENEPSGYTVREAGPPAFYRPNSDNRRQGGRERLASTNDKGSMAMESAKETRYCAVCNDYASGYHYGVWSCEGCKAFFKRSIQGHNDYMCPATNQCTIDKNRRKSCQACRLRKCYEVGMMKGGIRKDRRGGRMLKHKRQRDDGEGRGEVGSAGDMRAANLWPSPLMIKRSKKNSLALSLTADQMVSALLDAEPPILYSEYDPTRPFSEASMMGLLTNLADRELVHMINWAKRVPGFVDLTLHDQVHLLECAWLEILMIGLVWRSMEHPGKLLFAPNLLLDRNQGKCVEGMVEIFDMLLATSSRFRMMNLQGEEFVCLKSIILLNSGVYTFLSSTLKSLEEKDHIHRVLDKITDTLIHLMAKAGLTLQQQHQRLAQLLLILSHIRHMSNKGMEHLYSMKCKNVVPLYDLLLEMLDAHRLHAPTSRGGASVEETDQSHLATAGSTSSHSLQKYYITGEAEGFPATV

Q: Which inhibition does the source give for COc1ccc(-c2noc(-c3ccc(C)cc3)n2)cc1 here?
A: -13.3%

Q: For O=C(CSc1nnc(-c2cccnc2)n1CCc1ccccc1)NCc1ccccc1, which inhibition is on record?
A: -17.8%

Q: For O=C(Nc1ccc2nc3n(c(=O)c2c1)CCCCC3)c1ccccc1Cl, which inhibition is on record?
A: 1.87%

Q: Which inhibition does the source give for CCCCOc1ccc(C(=O)NCc2ccncc2)cc1 here?
A: 1.95%

Q: Which inhibition does the source give for CCSc1ccccc1C(=O)NCc1ccc(OC)cc1 here?
A: -6.6%

Q: With C=CCO/N=C(\C)c1c(O)c(C)c(-c2ccccc2)n(-c2ccccc2)c1=O as the molecule, how does the inhibition read?
A: 2.56%

Q: With O=C1N=C(N2CCCC2)S/C1=C\c1cccc(Br)c1 as the molecule, how does the inhibition read?
A: -3.71%

Q: How did the inhibition turn out when Cc1cc(=O)oc2cc(OCC3CC(c4ccccc4Cl)=NO3)ccc12 (stereo unspecified) was run?
A: 3.5%

Q: O=S(=O)(NCC1OCCc2ccccc21)c1ccccc1 (stereo unspecified) was tested. Which inhibition did it give?
A: -3.46%

Q: How did the inhibition turn out when Cc1ccc(S(=O)(=O)Oc2ccc(/C=N/NC(=O)c3c(Cl)cnn3C)cc2)cc1 was run?
A: -7.62%

Q: How did the inhibition turn out when CCc1ccc(CNC(=O)CCc2nc(-c3cccs3)no2)cc1 was run?
A: 0.94%

Q: How did the inhibition turn out when Cc1ccc(SCC(=O)c2cc(C)c(OC(=S)N(C)C)c(C)c2)cc1 was run?
A: 1.54%

Q: Which inhibition does the source give for O=C(COC(=O)CCC(=O)c1cccs1)NCc1ccco1 here?
A: 71.3% (active)

Q: Which inhibition does the source give for Cc1ccc2[nH]c(=O)c(-c3nc4c(C)cccn4c3NCc3ccco3)cc2c1 here?
A: 92.7% [fluorescence artefact?] (active)

Q: Which inhibition does the source give for CCOC(=O)c1[nH]c2ccc(OC)cc2c1NC(=O)CCN1CCN(Cc2ccccc2)CC1 here?
A: 0.69%

Q: O=C(CCC(=O)c1cccs1)NCc1ccccc1 was tested. Which inhibition did it give?
A: 3.23%

Q: CCCCCN1CC(O)=C(c2nc(-c3ccc(Cl)cc3)cs2)C1=N was tested. Which inhibition did it give?
A: 65.8% [fluorescence artefact?] (active)

Q: Which inhibition does the source give for O=C(Cc1cccc2ccccc12)Nc1ccc2oc(-c3ccccc3)nc2c1 here?
A: -1.24%

Q: For O=C(COC(=O)c1ccc(S(=O)(=O)N2CCc3ccccc3C2)cc1)NC(=O)NCc1ccco1, which inhibition is on record?
A: 10.1%

Q: CCCCCCc1cc2cc(-c3nnc(-c4ccccc4)o3)c(=O)oc2cc1O was tested. Which inhibition did it give?
A: 53.5% (active)

Q: How did the inhibition turn out when COC(=O)c1c(NC(=O)CSc2nncs2)sc2c1CCCCC2 was run?
A: -1.55%

Q: For COc1cccc(NC(=O)Cc2ccc(C)cc2)c1, which inhibition is on record?
A: -3.07%

Q: How did the inhibition turn out when COc1ccc(C(=O)N2CC3(C)CC2CC(C)(C)C3)cc1OC (stereo unspecified) was run?
A: -3.82%

Q: Cc1cccn2c(=O)c(/C=C(\C#N)S(=O)(=O)c3ccc(Cl)cc3)c(N3CCC(C(N)=O)CC3)nc12 was tested. Which inhibition did it give?
A: -0.02%

Q: With O=C(CN1CCN(C(=O)c2ccco2)CC1)Nc1ccc2c(c1)OCO2 as the molecule, how does the inhibition read?
A: -22.6%

Q: O=C(NCc1ccccn1)c1ccc2nc(-c3ccco3)c(-c3ccco3)nc2c1 was tested. Which inhibition did it give?
A: 88% [fluorescence artefact?] (active)

Q: For COc1ccc(OC)c2c1sc(=NC(=O)CN1C(=O)CCC1=O)n2C, which inhibition is on record?
A: 28.2%

Q: With CC(Sc1nc2ccccc2c(=O)n1Cc1ccco1)C(=O)c1ccccc1 (stereo unspecified) as the molecule, how does the inhibition read?
A: 4.97%

Q: With O=C1/C(=C/c2cccs2)CCc2ccccc21 as the molecule, how does the inhibition read?
A: 5.05%

Q: How did the inhibition turn out when CCOc1cccc(-c2nn3c(-c4ccccn4)nnc3s2)c1 was run?
A: 2.04%

Q: Which inhibition does the source give for CCN1CCN(C(c2cccnc2)c2cc(Cl)c3cccnc3c2O)CC1 (stereo unspecified) here?
A: 65.6% [fluorescence artefact?] (active)

Q: How did the inhibition turn out when C=CCc1ccc(OCCOc2cccc(/C=N/n3cnnc3)c2)c(OC)c1 was run?
A: -8.6%

Q: CC1Cc2ccccc2N1C(=O)CSc1nc2ccccc2o1 (stereo unspecified) was tested. Which inhibition did it give?
A: -8.05%

Q: For O=C(CN1C(=O)CC(c2ccccc2)=Nc2ccccc21)NC1CCCCC1, which inhibition is on record?
A: -6.54%

Q: N#CC(=C1CCCC1)c1nc(-c2ccc(Cl)cc2)cs1 was tested. Which inhibition did it give?
A: -5.55%

Q: Which inhibition does the source give for CC1=C(C(=O)Nc2ccccc2)C(c2ccco2)C(C#N)=C(SCC(N)=O)N1 (stereo unspecified) here?
A: -3.05%

Q: For CC1(C)C2CCC13CS(=O)(=O)NC3C2 (stereo unspecified), which inhibition is on record?
A: 3.36%

Q: With COc1ccc(Cl)cc1NC(=O)c1oc(C)nc1C as the molecule, how does the inhibition read?
A: 53.9% (active)

Q: With CCn1c(=N)c(C(=O)NCCCOC)cc2c(=O)n3cccc(C)c3nc21 as the molecule, how does the inhibition read?
A: -7.26%

Q: With O=S(=O)(NN=C1CCCCCCC1)c1ccc(Br)cc1 as the molecule, how does the inhibition read?
A: -3.65%

Q: Which inhibition does the source give for OC(CN=c1sc2ccccc2n1CC(O)COc1ccccc1)COc1ccccc1 (stereo unspecified) here?
A: -21.1%

Q: For O=C(COC(=O)C12CC3CC(CC(C3)C1)C2)NCc1ccco1, which inhibition is on record?
A: 21%

Q: With Cc1cccc(N(C(=O)c2ccc(CN3CCOCC3)o2)C(C(=O)NC2CCCCC2)c2ccc(F)cc2)c1 (stereo unspecified) as the molecule, how does the inhibition read?
A: 2.65%

Q: Which inhibition does the source give for O=C(Nc1ccc2oc(-c3ccc4ccccc4c3)nc2c1)c1cccs1 here?
A: 55% (active)

Q: How did the inhibition turn out when CCc1ccccc1NC1c2ccccc2C(=O)N1c1cccnc1 (stereo unspecified) was run?
A: -8.02%

Q: How did the inhibition turn out when CCS(=O)(=O)c1ccc2oc(SCC(=O)N3c4ccccc4CC3C)nc2c1 (stereo unspecified) was run?
A: 14%

Q: Which inhibition does the source give for O=C(CCN1c2ccccc2Sc2ccccc21)Nc1ccccc1 here?
A: -1.92%

Q: With O=C(NCCN1CCN(Cc2ccccc2)CC1)c1cc2c(=O)[nH]c3ccccc3c2s1 as the molecule, how does the inhibition read?
A: 24.2%

Q: How did the inhibition turn out when COc1ccc(CCn2c(=N)c(C(=O)NCc3ccco3)cc3c(=O)n4cccc(C)c4nc32)cc1 was run?
A: 65.7% [fluorescence artefact?] (active)

Q: COc1cc(-c2nc(-c3ccncc3)no2)cc(OC)c1OC was tested. Which inhibition did it give?
A: -8.51%

Q: CCCC1(C(=O)OCC)NC(c2ccc(N(C)C)cc2)C2C(=O)N(c3ccc4c(c3)OCCO4)C(=O)C21 (stereo unspecified) was tested. Which inhibition did it give?
A: -19%

Q: With Brc1ccc(-c2nnc(-c3ccccc3)o2)o1 as the molecule, how does the inhibition read?
A: 12.2%

Q: With CCCc1nc(NCc2ccc3c(c2)OCO3)c2nnn(Cc3ccccc3Cl)c2n1 as the molecule, how does the inhibition read?
A: 0.25%

Q: With Cc1ccc(OC(=O)c2ccccc2C(=O)OCC(F)(F)C(F)F)cc1 as the molecule, how does the inhibition read?
A: -6.39%

Q: How did the inhibition turn out when CCN(CC)C(=O)CSc1nc2ccccc2o1 was run?
A: -2.4%

Q: With CSc1ccc(S(=O)(=O)Nc2cccc(F)c2)cc1 as the molecule, how does the inhibition read?
A: 61.3% (active)

Q: For COc1cccc(-c2nn(C)c3sc(C(=O)N4CCN(c5ccccc5)CC4)cc23)c1, which inhibition is on record?
A: 6.81%

Q: Which inhibition does the source give for CCCCOc1ccccc1/C=c1/sc2nc(-c3oc4ccccc4c3C)nn2c1=O here?
A: 50% (active)

Q: Which inhibition does the source give for O=C(NCc1ccccn1)c1cc2ccccc2oc1=O here?
A: -3.07%

Q: For COC(=O)CSc1nc(C)c2ccc(OC)cc2n1, which inhibition is on record?
A: -6.48%

Q: For Cc1cc(C)c(NC(=O)CN2CCOCCOCCOCCOCC2)c(C)c1, which inhibition is on record?
A: 3.92%

Q: For COC(=O)c1cc(OC)ccc1-c1ccc(OC)cc1, which inhibition is on record?
A: -2.99%

Q: CC1Cc2ccccc2N1C(=O)CSc1nnc(-c2ccc(S(=O)(=O)N3CCCCC3)cc2)o1 (stereo unspecified) was tested. Which inhibition did it give?
A: 72.8% [fluorescence artefact?] (active)

Q: With O=C(CSCc1c(F)cccc1Cl)NCC1CCCO1 (stereo unspecified) as the molecule, how does the inhibition read?
A: -1.37%

Q: For CCCc1noc2c1/C(=N\O)CCC2, which inhibition is on record?
A: -11.6%

Q: How did the inhibition turn out when CCNCCC(=O)N1c2ccccc2Sc2ccc(NC(=O)OCC)cc21 was run?
A: -22%

Q: How did the inhibition turn out when COc1ccc(S(=O)(=O)Nc2ccc(F)cc2)c(C)c1C was run?
A: 10.1%

Q: Which inhibition does the source give for N#CC1=C(N)Oc2c(sc3ccccc23)C1c1ccco1 (stereo unspecified) here?
A: 85.9% [fluorescence artefact?] (active)

Q: O=C(Nc1ccccc1)Nc1ccccc1C(=O)NCc1ccco1 was tested. Which inhibition did it give?
A: -4.11%

Q: Which inhibition does the source give for Cc1cc2c(c(=O)n1Cc1ccco1)C(c1ccccc1)C(C#N)=C(N)O2 (stereo unspecified) here?
A: -11.1%

Q: O=C(NCC(=O)N(Cc1cccs1)C(C(=O)NC1CCCCC1)c1ccco1)c1cccs1 (stereo unspecified) was tested. Which inhibition did it give?
A: -0.84%

Q: COc1ccc(Cl)cc1C(=O)Nc1ccc(N(C)C(C)=O)cc1 was tested. Which inhibition did it give?
A: 9.29%

Q: With CCCc1ccc(-c2csc(NC(=O)Cc3cccs3)n2)cc1 as the molecule, how does the inhibition read?
A: 7.36%

Q: How did the inhibition turn out when O=C(c1cc2sccc2n1Cc1ccc(F)cc1)N1CCc2ccccc21 was run?
A: -24.7%

Q: Which inhibition does the source give for CC(=O)Nc1ccc(S(=O)(=O)Nc2cccc(NC(=O)C(C)(C)C)c2)cc1 here?
A: -5.55%

Q: With CCOC(=O)C1=C(CSc2nnnn2C)N(C)C(=O)NC1c1ccccc1 (stereo unspecified) as the molecule, how does the inhibition read?
A: -4.78%

Q: How did the inhibition turn out when Cc1ccc(NC(=S)NC(NC(=O)Cc2cccc3ccccc23)C(Cl)(Cl)Cl)cc1 (stereo unspecified) was run?
A: 57% [fluorescence artefact?] (active)

Q: Which inhibition does the source give for O=C(Nc1nncs1)c1cccc(S(=O)(=O)N2CCCCC2)c1 here?
A: -7.35%

Q: With COC(=O)c1cc(NC2c3ccccc3C(=O)N2c2ccc(Cl)cn2)cc(C(=O)OC)c1 (stereo unspecified) as the molecule, how does the inhibition read?
A: 66.6% (active)

Q: For O=C(N/N=C\c1cccc(Br)c1)c1ccccc1-n1cccc1, which inhibition is on record?
A: -1.04%

Q: How did the inhibition turn out when CCOc1ccc(S(=O)(=O)NCCSc2ccccc2)cc1 was run?
A: 0.2%

Q: For CCOc1cc(N2CCOCC2)c(OCC)cc1NC(=O)COc1cccc2cccnc12, which inhibition is on record?
A: 94.2% [fluorescence artefact?] (active)

Q: For CCO/C([O-])=N/c1c[n+](N2CCOCC2)no1, which inhibition is on record?
A: 51.1% (active)

Q: For Cc1cc(NC(=O)CCC(=O)N(CC(=O)NCC2CCCO2)c2ccccc2C)no1 (stereo unspecified), which inhibition is on record?
A: 26%

Q: Which inhibition does the source give for O=C(Nc1ccc(Oc2ccccc2)cc1)c1ccco1 here?
A: 0.33%

Q: Cc1ccccc1-c1nnc(SCC(=O)NCc2ccc3c(c2)OCO3)n1C was tested. Which inhibition did it give?
A: -3.86%

Q: COc1ccc(-c2nnc(SCC(=O)c3ccco3)n2-c2ccccc2)cc1 was tested. Which inhibition did it give?
A: 11%

Q: How did the inhibition turn out when Cc1cc(C)c2c(n1)nn1c(N3CCN(c4cccc(Cl)c4)CC3)cc(C)nc21 was run?
A: 73.8% (active)

Q: With COC(=O)c1cn(-c2ccccc2)nc1-c1cccnc1 as the molecule, how does the inhibition read?
A: 1.49%

Q: With O=C(Nc1nc(-c2ccc3c(c2)OCO3)cs1)c1ccncc1 as the molecule, how does the inhibition read?
A: 58% [fluorescence artefact?] (active)

Q: With O=C(Cc1c[nH]c2ccccc12)OCCOC(=O)Cc1c[nH]c2ccccc12 as the molecule, how does the inhibition read?
A: -4.73%
